Experimental data: PubChem BioAssay AID1159580 (chemical genetic matrix, 2015)
About 2,000 (36%) of roughly 5,500 compounds were called active. Another 18% or so got no clear call; they are omitted. No stated cut-off is given here; in the data, active means normalized growth mostly below about 0.91 (no sharp cut-off); inconclusive means no clear call, values can overlap the other calls; inactive means mostly above about 0.92. This is one part of the list.

Experiment: chemical genetic growth profiling, strain panel (AID 1159580);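 further: tested at 20 µM; growth read once vehicle control cultures reached saturation at 30 °C; 1 = growth at the plate median or of vehicle wells; lower values mean less growth of the strain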
Conditions: S. cerevisiae deletion strains, growth OD

Measured: normalized growth

O=C(O)C1CC(=O)N(Cc2ccccc2Cl)C1 (stereo not drawn)
inactive: locus YAL013W, strain DEP1, active compounds read low 1.01 | locus YBR229C, strain ROT2, active compounds read low 1 | locus YCL061C, strain MRC1, active compounds read low 1.02 | locus YDL101C, strain DUN1, active compounds read low 0.994 | locus YDL134C, strain PPH21, active compounds read low 1.01 | locus YDR150W, strain NUM1, active compounds read low 0.947 | locus YEL061C, strain CIN8, active compounds read low 1.03 | locus YGR078C, strain PAC10, active compounds read low 1.01 | locus YHR030C, strain SLT2, active compounds read low 1.15 | locus YHR087W, strain rtc3, active compounds read low 1.01 | locus YJR043C, strain POL32, active compounds read low 0.966 | locus YJR075W, strain HOC1, active compounds read low 1 | locus YLR039C, strain RIC1, active compounds read low 1.04 | locus YLR058C, strain SHM2 (second series), active compounds read low 1 | locus YLR085C, strain ARP6, active compounds read low 1.04 | locus YLR262C, strain YPT6, active compounds read low 1.01 | locus YML094W, strain GIM5, active compounds read low 1.04 | locus YMR219W, strain ESC1, active compounds read low 1.01 | locus YMR263W, strain SAP30, active compounds read low 1.01 | locus YMR307W, strain GAS1, active compounds read low 1.02 | locus YNL153C, strain GIM3, active compounds read low 0.992 | locus YNL298W, strain CLA4 (second series), active compounds read low 1.07 | locus YNL322C, strain KRE1, active compounds read low 1.01 | locus YNR030W, strain Alg12, active compounds read low 1.03 | locus YOL006C, strain TOP1, active compounds read low 1.08 | locus YPL055C, strain LGE1, active compounds read low 0.931 | locus YPL241C, strain CIN2, active compounds read low 1.11 | locus YPR135W, strain CTF4, active compounds read low 1.06
